From PubChem
Cycloheximide cs: Cycloheximide Counterscreen for Small Molecule Inhibitors of Shiga Toxin; actives 12% (n = 300,000); max response, %; cell reporter, cycloheximide protein synthesis inhibition counterscreen; AID 2314, 2010; in the data active = max response mostly above about 13%, no sharp cut-off; inactive = mostly below about 14%; note: read at 38.3 µM for the half of the compounds with a filed dose; 0% is about no effect
FBPA Giardia inh: qHTS Assay for Inhibitors of Fructose-1,6-bisphosphate Aldolase from Giardia Lamblia; A8B2U2; purified Giardia FBPA; Potency, µM (series often up to 59.6 µM), for the others: at the top dose activity, negative = inhibition, actives largely listed as inhibitors; actives 0.71% (n = 290,000); AID 2451, 2010; note: potency is the fitted concentration of half-maximal effect; % is set by controls: 0 for no effect and ±100 for the full control effect; nearly all actives have a fitted effect of over 55% in size
Target sequence (A8B2U2 whole entry, looked up): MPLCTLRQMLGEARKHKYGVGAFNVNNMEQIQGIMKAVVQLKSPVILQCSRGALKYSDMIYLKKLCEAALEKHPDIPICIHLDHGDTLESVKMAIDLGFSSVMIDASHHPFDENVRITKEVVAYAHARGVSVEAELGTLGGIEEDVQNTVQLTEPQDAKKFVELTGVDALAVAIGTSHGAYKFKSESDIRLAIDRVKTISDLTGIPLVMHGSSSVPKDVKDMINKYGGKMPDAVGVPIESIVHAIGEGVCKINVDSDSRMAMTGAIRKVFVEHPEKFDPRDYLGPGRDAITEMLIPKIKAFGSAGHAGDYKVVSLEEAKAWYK
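40 nM FBPA preincubated 10 min at RT with compound (up to 57.5 uM final), then substrate plus GAPDH/TPI/NAD/arsenate coupling and diaphorase/resazurin added. Fluorescence read after 20 min at RT, 525/598 nm.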
TbPYK inhibitor: qHTS of Trypanosoma Brucei Inhibitors; pyruvate kinase (Trypanosoma brucei), Q57TT1; TbPYK enzyme, Kinase-Glo Plus ATP luminescence, 45 min; Potency, µM (series often up to 76.8 µM), without a hit: at the highest dose activity, negative = inhibition, most hits filed as inhibitors; actives 0.12% (n = 410,000); note: potency is the fitted concentration of half-maximal effect; % is set by controls: 0 for no effect and ±100 for the full control effect; nearly all actives have a fitted effect of over 50% in size
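Luminescent Kinase-Glo Plus end-point after 45 min room-temperature reaction of T. brucei pyruvate kinase started with 130 uM ADP (final). Buffer TEA 50 mM pH 7.2 with KCl, MgCl2, BSA, Tween-20; titration-based qHTS with fitted concentration-effect curves.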
RE007 growth inh: qHTS Assay for Inhibitors of the HIV-1 protein Vpr; S. pombe RE007 Vpr strain, BacTiter-Glo ATP luminescence, 24 h; Potency, µM (doses to about 92.2 µM), for the others: at the top dose activity change, negative = less growth, most hits filed as inhibitors; actives 0.21% (n = 360,000); active = well fitted falling curve with a large enough effect; inconclusive = small, poorly fitted or top-dose-only effect; inactive = no such curve, though single readings can be large or run the other way; note: potency is the fitted concentration of half-maximal effect; % is set by controls: 0 for no effect and ±100 for the full control effect; nearly all actives have a fitted effect of over 50% in size
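Fission yeast strain RE007, carrying one chromosomally integrated HIV-1 vpr copy, was seeded at OD 0.01 in PMG+AL medium with 23 nL pinned compound. After 24 h at 30 °C and 99% humidity, viability was read by BacTiter-Glo luminescence.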
LmPK inh: qHTS Assay for Inhibitors of Leishmania Mexicana Pyruvate Kinase (LmPK); Q27686; purified LmPK, Kinase-Glo ATP luminescence, 1 h; Potency, µM (titrated, usually from 57.5 µM), inactives show top-dose activity change, negative = inhibition, actives largely listed as inhibitors; actives 0.37% (n = 290,000); AID 1721, 2009; note: potency is the fitted concentration of half-maximal effect; % is set by controls: 0 for no effect and ±100 for the full control effect
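In 50 mM imidazole pH 7.2 with 7 mM MgCl2, LmPK (0.1 nM) turned over PEP (0.5 mM) and ADP (0.1 mM) for 1 h at room temperature. Luciferase read-out of ATP.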
Shiga inhibitor: A qHTS for Small Molecule Inhibitors of Shiga Toxin. Vero cells, Shiga toxin protein synthesis inhibition reporter. inhibition, % at 38.7 µM. actives 9.2% (n = 290,000). AID 2315, 2010; in the data active = inhibition mostly above about 28%, no sharp cut-off; inactive = mostly below about 43%; note: 0% is about no effect
* = called active by the depositor; ? = inconclusive; nt = not tested or not shown; [ ] = remark or other dose. The sample as a whole holds a higher share of hits than the screen did. Unless noted, calls come from the whole dose curve; as a rule, active = well fitted curve in the direction sought with a large enough effect; inconclusive = small, poorly fitted or top-dose-only effect, or another doubt; inactive = no such curve, though single readings can be large; an effect the other way counts as inactive or inconclusive.

SMILES | Cycloheximide cs | FBPA Giardia inh | TbPYK inhibitor | RE007 growth inh | LmPK inh | Shiga inhibitor
Cc1ccc2nc(Cl)c(C3CC(c4ccco4)=NN3S(C)(=O)=O)cc2c1 (stereo unspecified) | -2 | 0% | -8% | 25% | 3% | 9
CCOc1ccc(NC(=O)C2CCN(c3nnc(C)c4c(C)n(-c5ccccc5)nc34)CC2)cc1 | nt | nt | -9% | nt | nt | nt
CS(=O)(=O)N1CCC(Oc2ccccc2C(=O)NC(C2CC2)C2CC2)CC1 | 16 | 4% | -6% | -7% | 5% | 45*
Fc1ccccc1N1CCN(c2ncnc3onc(-c4cccc(Cl)c4)c23)CC1 | nt | nt | 2% | nt | nt | nt
CCn1nnc(NC(=O)COc2ccc([N+](=O)[O-])cc2)n1 | 19* | 1% | -4% | 6% | -2% | 23
CC(=O)Cn1nnc2sc3c(c2c1=O)CCC(C(C)(C)C)C3 (stereo unspecified) | 66* | -2% | 1% | 4% | 7% | 88*
Cc1cc(Cl)ccc1Oc1ncc(-c2ccc(Cl)cc2)cn1 | -3 | 1% | -2% | 39% | 1% | -8
O=C(COc1ccc2c(c1)OCO2)Nc1ccccc1C(F)(F)F | 31* | 0% | 2% | -12% | -1% | 87*
COCCCn1c(-c2ccco2)nc2ccccc2c1=O | 1 | 8% | -20% | 4% | 3% | -25
O=C(NCc1ccco1)c1cc([N+](=O)[O-])ccc1N1CCOCC1 | -2 | -5% | -4% | -1% | 0% | -9
Cc1onc(-c2ccccc2)c1C(=O)N/N=C/c1cc2c(cc1Cl)OCO2 | -1 | 0% | 0% | -6% | 4% | 10
COC(=O)c1ccc(CO/N=C/c2ccccc2OC)cc1 | 6 | -11% | 3% | 2% | 2% | 13
O=C(Nc1ccc(F)cc1F)Nc1sccc1-c1nc2ccccc2s1 | 3 | ? | 0% | 1% | 11% | 17
C=CCN(CC=C)c1cnn(-c2nc3ccccc3[nH]2)c(=O)c1Cl | 27* | -5% | -6% | -16% | 16µM* | 89*
C=C(C)COc1ccc(-c2ncncc2Oc2ccc(OC)cc2)c(O)c1 | 28* | -7% | -8% | 2% | -16% | 85*
Cc1nc2cc(-c3ccc(Cl)cc3)nn2c(NCCN(C)C)c1C | 60* | -4% | -1% | -16% | -2% | 80*
CCOc1ccccc1CNC(=O)c1ccc(NC(=O)C2=CSCCO2)cc1 | 18* | nt | 5% | 4% | 1% | 28
O=C(Nc1ccc(OC(F)(F)F)cc1)Nc1cccnc1 | 32* | 1% | 2% | 6% | -21% | 70*
COC(=O)c1c(SC)nc2ccccc2c1OCc1cc(C)ccc1C | nt | nt | -8% | nt | nt | nt
CC(=O)Nc1ccc(OS(=O)(=O)c2ccc(Cl)cc2)cc1 | 12 | 1% | 4% | 8% | 1% | 40*
COc1ccccc1Nc1nc2ccccc2[nH]1 | 29* | ? | -11% | -19% | -13% | 91*
Cc1sc2ncn(CC(=O)N3CCN(c4ccccc4F)CC3)c(=O)c2c1S(=O)(=O)N1CCC(C)CC1 | nt | nt | 0% | nt | nt | nt
Cc1ccc(C(=O)NCC(c2cccs2)S(=O)(=O)c2cccs2)cc1C (stereo unspecified) | nt | nt | -1% | nt | nt | nt
C=CCOC(=O)c1cc(-c2ccc(/C=C3\C(=O)NC(=O)C(C#N)=C3C)o2)ccc1Cl | 2 | ? | -11% | 40µM* | 13% | -4
CCOC(=O)c1cc(C(C)(C)C)oc1CNC(=O)c1c(C)oc2c1CCCC2 | 23 | 3% | 2% | 0% | 4% | 73*
O=C(N/N=C/c1ccco1)c1cc(-c2ccccc2)n[nH]1 | 20* | 0% | -2% | 13% | 0% | 46*
O=C(O)c1ccc(Br)cn1 | -4 | ? | -1% | 16% | 4% | 22
CCCCc1cc2c(cn1)=C(OC(=O)c1ccco1)C(C)(OC(=O)CC)C(=O)C=2 (stereo unspecified) | nt | -10%[12.9 µM] | nt | nt | 1%[11.5 µM] | nt
Cc1cc(C(=O)COc2ccc3ccc(=O)oc3c2)c(C)n1Cc1cccs1 | 20* | 10% | -6% | 12% | 6% | 12
COc1cccc(/C=N/Nc2nc3ccccc3[nH]2)c1O | 52* | -17% | -2% | 8% | 5% | 94*
